# Among all 69,000 compounds or so, about 8,600 (12%) showed an effect of 50% or more. The entries come from a sample that favours strong results as a whole.
# System: Plasmodium berghei
# Test: Screen against P. berghei liver stage (PbLuc), transformed with Luciferase, at 10uM
# Assay type: functional, HepG2
# Conditions: tested at 10 uM
row,Compound,INHIBITION [%]
1,CCS(=O)(=O)N1C[C@@H](c2ccccc2)[C@@]2(CCNC2=O)C1,48.4
2,Cc1cnc(CN(C)C2CCN(Cc3cnc(C)s3)C2)o1 (centres undefined),23.1
3,O=C(c1ccncc1)N1C[C@@H]2OCCN(CCN3CCCC3)[C@@H]2C1,32.2
4,CS(=O)(=O)N1CC[C@]2(O)CCN(c3ccnc(N)n3)C[C@@H]2C1,20.8
5,O=S(=O)(NCc1ccc(S(=O)(=O)N2CCCC2)s1)c1cc(Cl)ccc1Cl,3.48
6,CCNc1ncc(C(=O)NCC2OCCc3ccccc32)cn1 (centres undefined),41.5
7,CCOC[C@@H]1CC[C@H]2[C@H](CCN2S(=O)(=O)c2ccc(F)cc2)O1,-17.1
8,COc1cccc(-c2ccc(CNC(=O)c3ccc(=O)n(C)c3)cc2)c1,72.3
9,COc1cc(C(=O)N2CCO[C@H]3[C@H](OCC4CC4)CC[C@@H]32)ccc1F,30.5
10,CCCC(=O)N1CCCC1(C)c1nc(C)no1 (centres undefined),-3.97
11,CNC(=O)[C@H]1C[C@@H]2CN(Cc3csc(C)n3)C[C@@H]2N1S(C)(=O)=O,28.5
12,CCc1cc(CNC(=O)N(C2CC2)C(C)c2ccco2)[nH]n1 (centres undefined),55.9
13,O=C(Nc1cccnc1)NC1CCN(c2ccccc2OC(F)F)C1 (centres undefined),56.6
14,CCCc1nc(C(C)(C)NC(=O)C2CC(=O)N(C3CCCC3)C2)no1 (centres undefined),-15.5
15,O=C(c1ccoc1)N1CC[C@@H]2O[C@@H](COCCN3CCCC3)CC[C@@H]21,31.1
16,Cc1c(COc2ccccc2)cccc1NC(=O)N1CC[C@H](O)C1,26.9
17,Cn1ccc(CN2CCN(CC3CC3)CC2)cc1=O,21.5
18,Cc1ccc(CN2Cc3c(cnn3C)C(COCC3CC3)C2)s1 (centres undefined),65.6
19,N#Cc1cccc(CN2C[C@H](NC(=O)C3CC3)[C@H]3OCCC[C@H]32)c1,35.8
20,COCCN1CCCc2sc(C(=O)NCC3CCCO3)nc21 (centres undefined),-50.8
21,Cc1cc(CN2CCC(C3CCN(CCc4ccccc4)C3)CC2)[nH]n1 (centres undefined),11.9
22,O=S(=O)(N1CCCC1)N1CCN(CC2CCCO2)CC1 (centres undefined),33.4
23,CC(CCc1ccccc1)NC(=O)CNCCCN1CCOCC1 (centres undefined),32.7

row,Compound,INHIBITION [%]
1,CCOc1ccccc1C(=O)NCCC(O)c1ccoc1 (centres undefined),85.5
2,c1cc(CN2CCO[C@H]3[C@H](OCCN4CCCC4)CC[C@@H]32)co1,48
3,Cn1c(-c2cc3n(n2)CCCN(CC(=O)O)C3)nc2ccccc21,57.1
4,COCCOCC(=O)Nc1ccc(Br)cc1F,-6.32
5,COC(=O)[C@H](C)NC(=O)CSCc1nc2sc(C(C)C)cc2c(=O)[nH]1,28.7
6,c1ccc(-c2nc3c(c(NCCn4ccnn4)n2)CCNCC3)nc1,-3.01
7,Fc1ccc(-c2nc(CN3CCn4c(nnc4C4CC4)C3)co2)cc1,-21.7
8,CCCNC(=O)c1cc2c([nH]c1=O)CC(c1cccs1)CC2=O (centres undefined),41.8
9,O=C(NCC(O)c1ccccc1C(F)(F)F)c1cccnc1 (centres undefined),-2.97
10,NC(=O)C1(CCCc2ccccn2)CCCN(c2ncccn2)C1 (centres undefined),-6.3
11,COCC(=O)Nc1nccn1Cc1ccc(Br)cc1,84.2
12,COc1ccc(N(c2ccc(OC)cc2)c2ccc(C(=O)O)s2)cc1,69.3
13,CCc1noc(C2CCCCN2C(=O)c2ccn(C3CCCC3)n2)n1 (centres undefined),6.32
14,N#Cc1ccc(CCC(=O)N2CCCC(n3cncn3)C2)cc1 (centres undefined),19.2
15,CC(=O)c1ccc(-c2cnn(CC(=O)Nc3cc(C)nn3C)c2)nc1,28.7
16,NC(=O)CN1CCCN(C(=O)Cc2ccc(Br)cc2)CC1,54.4
17,CN1CC(=O)N(c2cccnc2)CC12CCN(C(=O)c1cccn1C)C2 (centres undefined),-46.8
18,COc1cccc(CN2CCCCCC2c2cccc(C)c2)c1O (centres undefined),56.1
19,COCCC(=O)N1CCC2(CCCN2Cc2ccccc2)C1 (centres undefined),-22.5
20,CC(C)(NCC(=O)NC(=O)NC1CC1)c1ccc2c(c1)OCO2,43.3
21,O=C1C[C@@H]2CC[C@H](CN1)N2C(=O)CCc1ccc2c(c1)OCO2,17.6
22,CC(C)N(C)C(=O)c1ccc(Cl)c(NC(=O)CCN2C(=O)CCC2=O)c1,35.2
23,CCCn1nnnc1COC(=O)C1COc2ccc(Cl)cc2C1 (centres undefined),32.3

row,Compound,INHIBITION [%]
1,c1cc(CNc2ncc(-c3cnccn3)c([C@@H]3CCCO3)n2)ccn1,5.34
2,O=C(N[C@@H]1CN(Cc2ccc(F)c(F)c2)C[C@H]1O)c1cscn1,2.6
3,CS(=O)(=O)N1CC2(CCN(C3COC3)C2)Cc2ccccc21 (centres undefined),55.7
4,CN(C)c1cccc(C2CCN(c3ncccn3)CC2)n1,48
5,CN1C(=O)CC(c2cnn(C)c2)C12CCN(C(=O)c1ccncc1)CC2 (centres undefined),42.7
6,Cc1sc2nc(CCN)nc(N(CCN(C)C)CC3CCCO3)c2c1C (centres undefined),51.3
7,O=C(Cc1ccc2c(c1)CCO2)N1CCN(c2nccs2)CC1,9.14
8,O=C(NCC1CCC(c2nnc(-c3cccnc3)o2)CC1)C1CC1 (centres undefined),50.8
9,c1cnc(-c2cnc(N3CCSCC3)nc2C2CC2)cn1,64.3
10,O=C(NCC1CC1)N1CCN(Cc2ccc3c(c2)OCCO3)CC1,13.9
11,Cn1cc(C(NCc2ccc(F)cc2)c2cccc(F)c2)cn1 (centres undefined),15
12,COCCn1ccc2cc(C(=O)NC3CCOC(C)(C)C3)ccc21 (centres undefined),-16.5
13,c1cncc(CN2CCc3c(CNc4nccs4)n[nH]c3C2)c1,33
14,CC(C)(CNC(=O)C1CCCN(C(N)=O)C1)c1cccc(Cl)c1 (centres undefined),21.5
15,CCCS(=O)(=O)NC1CCN(c2cccc(F)c2C#N)CC1,25.4
16,CC(C)(CN)NS(=O)(=O)c1c(F)cccc1F,-4.62
17,Cc1ccc(N2CCCC(NCc3cscn3)C2)nn1 (centres undefined),26.8
18,CN(C)c1ccc(C(=O)Nc2ccn(CC(N)=O)n2)cn1,-15
19,CN(C)C(=O)CN1CCC2(CCN(CC3CC3)CC2)C1=O,28.4
20,COc1ncc(C2(O)CCN(Cc3cccc(F)c3F)CC2)c(OC)n1,44.1
21,COCC(=O)N1CCC2(CC1)CNc1ccc(F)cc12,5.63
22,CNc1cc(CNC(=O)c2ccncc2)nc(-c2ccncc2)n1,4.08
23,COCC(=O)N1CCc2nc(NC(C)C)nc(NC(C)C)c2CC1,48.4

# — ChEMBL document CHEMBL4513216, “Probing the Open Global Health Chemical Diversity Library for Multistage-Active Starting Points for Next-Generation Antimalarials” (ACS Infect Dis, 2020)
